High-throughput results deposited in PubChem by several laboratories.
PfHsp90 yeast 2 – reduces growth (ATP signal) of yeast expressing P. falciparum Hsp90 | S. cerevisiae expressing PfHsp90, BacTiter-Glo ATP, 48 h; yeast lacking PDR1 and PDR3 efflux regulators | inhibition, % at 9.4 µM | actives 0.32% (n = 310,000) | AID 504621;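 active = every replicate shows inhibition above about 80%, whatever the replicate mean, limit read from the data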;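 also: 0% = DMSO neutral controls and 100% = 20 µM radicicol positive controls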
NALP1 yeast inh – NALP1 inhibition. S. cerevisiae NALP1/ASC/caspase-1 growth, X-gal OD620, 72 h. inhibition, % at 10 µM. actives 0.61% (n = 280,000). AID 2071; in the data active = inhibition mostly above about 24%, no sharp cut-off; inactive = mostly below about 32%
NLRP3 yeast inh – blocks the NALP3 inflammasome reconstituted in yeast. Yeast reconstituted NLRP3/ASC/caspase-1, beta-gal luminescence, 24 h. inhibition, % at 10 µM. actives 0.39% (n = 330,000);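 active = inhibition of 50% or more; inactive = inhibition below 50%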;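 also: plate controls were induced DMSO wells for no effect and uninduced yeast grown without galactose for full effect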
tim23-1 inh – tim23-1 yeast growth inhibition; S. cerevisiae tim23-1 growth, BacTiter-Glo luminescence, 24 h; AID 463212; actives 1.3% (n = 330,000); inhibition, % at 20 µM;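 active = growth inhibition of the mutant yeast at or above 50%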;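 also: temperature-sensitive mutant grown at 25 °C; plate controls were DMSO-treated mutant yeast for no effect and medium wells lacking yeast for full effect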
tim10-1 inh – tim10-1 yeast growth inhibition; actives 2.2% (n = 330,000); inhibition, % at 20 µM; S. cerevisiae tim10-1 ts strain growth, BacTiter-Glo, 24 h;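 active = inhibition of at least 40%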;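 also: mutant grown at 25 °C; 0% = DMSO wells with yeast and 100% = wells holding no yeast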
TIM10 inh – TIM10 yeast growth inhibition | S. cerevisiae TIM10 strain growth, BacTiter-Glo luminescence, 24 h | inhibition, % at 10 µM | actives 1.4% (n = 330,000) | AID 463195;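 active = inhibition of 40% or more at the single tested concentration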;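 also: wild-type TIM10 isogenic control strain grown at permissive 25 °C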
NALP3 yeast conf – confirmation of NALP3 inhibitors in yeast | shares compounds with NLRP3 yeast inh | yeast expressing human NALP3, luminescence | inhibition, % at 10 µM | actives 81% (n = 1,300) | AID 435006; in the data active = inhibition above about 48%
Casp1-ASC yeast – active in yeast caspase-1-ASC counter-screen for NALP3 inhibitors; shares compounds with NLRP3 yeast inh; actives 66% (n = 1,000); yeast expressing Caspase-1-ASC, luminescence counter screen; inhibition, % at 10 µM; AID 488784
NALP3 retest – retest-confirmed inhibitor of NALP3 in yeast | shares compounds with NLRP3 yeast inh | yeast expressing human NALP3, luminescence read-out | inhibition, % at 10 µM | actives 53% (n = 1,000)
* marks the source's active call; other numbers are inactive results; · = no result shown. Sampled rows, rich in hits. Any-hit rate of the full collection: about 4.1%. Rule as the data show it, unless noted: active = inhibition above about 50%; inactive = the rest.

SMILES	PfHsp90 yeast 2	NALP1 yeast inh	NLRP3 yeast inh	tim23-1 inh	tim10-1 inh	TIM10 inh	NALP3 yeast conf	Casp1-ASC yeast	NALP3 retest
c1ccc(Cn2cc(CN3CCCO3)c(-c3ccc4c(c3)OCO4)n2)cc1	-24	17	21	-7	3	-4	·	·	·
CC(=O)Nc1ccc(NC(=O)C(C)OC(=O)c2c(NC(C)=O)sc(C)c2C)cc1 (stereo not drawn)	-2	·	4	-1	8	7	·	·	·
CCn1c(SCC(=O)Nc2nc3ccccc3s2)nc2c(c1=O)SC(C)C2 (stereo not drawn)	·	6	14	28	15	-15	·	·	·
O=C(/C=C/c1cccc([N+](=O)[O-])c1)NCCSCc1cccc(Cl)c1	-6	21	71*	37	38	37	-6	·	·
COc1cc(/C=C2/CCCC(C(=O)C(F)(F)F)=C2O)ccc1O	-27	·	6	13	29	18	·	·	·
COc1ccc(CCn2c(C3CCCCC3)nc3c(c(=O)c4ccccc4n3C)c2=O)cc1	·	·	67*	41	3	34	65*	55*	61*
O=S(=O)(c1cccs1)N1CCN(c2ccc(Cl)cc2)CC1	10	33	58*	25	11	-14	63*	46	37
CN(CC(=O)Nc1ccccc1Br)C(=O)CN1CCN(Cc2ccc(Cl)cc2)CC1	·	·	14	9	14	1	·	·	·
CC1(C)C[C@H](O)[C@@]23C[C@@H](OC2=O)[C@]2(C)C(=CCC4[C@@]5(C)CC[C@H](O)C(C)(C)C5CC[C@]42C)[C@@H]3C1 (stereo partly drawn)	·	·	51*	11	8	4	68*	41	41
C[C@]12CCC3C(CC[C@H]4CC(O)CC[C@]34C)C1CC/C2=N/NC(=O)c1ccncc1 (stereo partly drawn)	3	20	56*	8	-18	-17	80*	55*	44
c1nc(C2CCCCC2)cc2cc3c(cc12)OCO3	-31	·	51*	29	9	3	54*	·	·
CN(C)c1oc(/C=C/c2ccccc2)nc1C#N	32	32	54*	21	-1	15	42	57*	50*
COc1ccc(S(=O)(=O)N2CCCCC2)cc1NC(=O)CCNC(=O)c1ccc(Cl)cc1	-1	·	-5	-12	6	-7	·	·	·
Brc1ccc2c(c1)CN1CCCC1=N2	2	19	63*	8	8	21	80*	53*	51*
CN1/C(=C\C=C(/C#N)C(=O)Nc2ccc(Cl)cc2)C(C)(C)c2ccccc21	0	·	-4	0	-7	-1	·	·	·
CCOC(=O)Cc1csc(NC(=O)c2ccc(Br)s2)n1	·	39*	67*	28	-27	6	76*	·	·
Cc1ccc2c(c1)CCCN2C(=O)c1cc(C)c(C)s1	11	·	52*	24	14	-12	59*	44	35
CCOc1ccc(C(NC(=O)CC)c2c(O)ccc3ccccc23)cc1 (stereo not drawn)	-18	-4	2	19	26	9	·	·	·
O=C(/C=C/c1cccs1)N1CCc2ccccc21	14	43	52*	22	7	-1	23	·	·
Cc1nn(-c2c(Cl)cc(Cl)cc2Cl)c(=O)c2ccccc12	4	20	63*	34	14	-1	73*	59*	53*
CN(O)/C=C1\C(=O)Nc2ccccc21	8	1	11	12	0	1	·	·	·
Cc1cccc(OCc2nc3ccccc3n2C)c1	7	5	54*	14	0	-2	72*	55*	41
Cc1ccc(NC(=O)c2cccc(S(=O)(=O)N(C)C3CCCCC3)c2)nc1	-7	·	2	25	22	-25	·	·	·
CC(OC(=O)c1ncc(Cl)c(Cl)c1Cl)C(=O)NC1(C#N)CCCCC1 (stereo not drawn)	·	·	-5	27	24	4	·	·	·
CC(C)CC1Nc2ccc(C(=O)NCCCN3CCOCC3)cc2NC1=O (stereo not drawn)	-16	9	13	4	-24	4	·	·	·
SMILES	PfHsp90 yeast 2	NALP1 yeast inh	NLRP3 yeast inh	tim23-1 inh	tim10-1 inh	TIM10 inh	NALP3 yeast conf	Casp1-ASC yeast	NALP3 retest
Oc1ccc(N=Nc2nc(-c3ccccc3)c(-c3ccccc3)[nH]2)cc1	100*	32	51*	32	10	22	62*	75*	50
Cc1cccc(C(CC(=O)N2CCCC2)c2ccccc2)c1O (stereo not drawn)	-8	-6	12	34	25	1	·	·	·
O=C(Nc1cccnc1)c1cc(-c2ccccc2)on1	-10	-102	50*	7	-10	7	40	·	·
COc1ccc(-c2ccc(SCC(=O)NCc3ccco3)nn2)cc1	-11	3	-112	10	31	29	-1	·	·
COc1ccc(C(=O)NC(=S)NCc2ccccc2)cc1	-54	0	17	40	34	21	·	·	·
CC(C)C[C@@H](CSc1ccc(Br)cc1)N1CCN(C)CCC1=O	·	2	22	12	14	8	·	·	·
COc1ccc(NC(=O)CCC(=O)Nc2nnc(CC(C)C)s2)cc1Cl	0	18	-3	7	13	-6	·	·	·
CCCCC(=O)Oc1c(S(=O)(=O)c2ccc(C)cc2)c(C)nn1C(C)(C)C	-6	20	10	46	24	28	·	·	·
COc1cccc2cc(C(=O)c3ccccc3)oc12	-65	-9	50*	33	1	9	34	·	·
CC12c3ccccc3C(c3ccccc31)C1C(=O)N(c3ccncc3)C(=O)C12 (stereo not drawn)	-31	0	7	33	22	12	·	·	·
NCCc1nnc(SCc2ccccc2F)o1	7	16	63*	1	9	4	74*	68*	70*
COc1ccccc1N1CCN(C(=O)c2ccc3[nH]c4c(c3c2)CCCC4)CC1	-9	44	26	41	40	28	·	·	·
Clc1ccccc1OCCn1cnc2ccccc21	·	30*	76*	34	23	-8	84*	79*	63*
CC(C)N(Cc1ccccc1)S(=O)(=O)c1ccc(F)cc1	24	14	51*	9	7	35	56*	29	31
CCn1c(SC(C)C(=O)NC2CCCC2)nc2cc(S(N)(=O)=O)ccc21 (stereo not drawn)	-2	·	16	10	15	3	·	·	·
